This is a sample that favours compounds with a hit; in the whole collection about 3.1% have one here.
GDH-TPI counter-1: GDH-TPI coupling enzyme inhibitors, primary screen, artefact control for M. tuberculosis FBA inhibitor project, biochemical, absorbance, full deck. AID 588335, 2011. actives 1.2% (n = 360,000). GDH-TPI coupled enzyme counterscreen, NADH absorbance. inhibition, % at 4.8 µM; in the data active = inhibition above about 30%;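 also: 0% = DMSO wells and 100% = wells lacking the enzyme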
3CLpro inhibitor: SARS-CoV 3CLpro protease inhibitors, primary screen, biochemical, quenched FRET; actives 0.14% (n = 290,000); recombinant SARS-CoV 3CLpro, quenched FRET peptide cleavage; Replicase polyprotein 1ab (Severe acute respiratory syndrome coronavirus), P0C6X7; inhibition, % at 6 µM; in the data active = inhibition above about 12%
Mtb BioA inh: M. tuberculosis BioA enzyme inhibitors, primary screen, biochemical, plate reader, single point, HTS; 7,8-diaminopelargonic acid synthase BioA (Mycobacterium tuberculosis); purified M. tuberculosis BioA enzyme; inhibition, % at 9.99 µM; actives 0.096% (n = 360,000); AID 602481, 2012; in the data active = inhibition above about 40%
FadD28 binding: inhibitors of FadD28 bisubstrate probe binding, primary screen, biochemical, fluorescence polarization, single point; inhibition, % at 12.5 µM; actives 0.22% (n = 360,000); AID 588549, 2011; in the data active = inhibition above about 8.5%, passing the limit was not always enough
Mtb FBA inh: Mtb FBA enzyme inhibitors, primary screen, biochemical, fluorescence, strain H37Rv; Fructose-bisphosphate aldolase (Mycobacterium tuberculosis (strain ATCC 25618 / H37Rv)), …; purified M. tuberculosis FBA, fluorescence read-out; inhibition, % at 1 µM; actives 2.3% (n = 360,000);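 also: 0% = vehicle and 100% = reference inhibitor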
Target sequence (P9WQA3 whole entry, looked up): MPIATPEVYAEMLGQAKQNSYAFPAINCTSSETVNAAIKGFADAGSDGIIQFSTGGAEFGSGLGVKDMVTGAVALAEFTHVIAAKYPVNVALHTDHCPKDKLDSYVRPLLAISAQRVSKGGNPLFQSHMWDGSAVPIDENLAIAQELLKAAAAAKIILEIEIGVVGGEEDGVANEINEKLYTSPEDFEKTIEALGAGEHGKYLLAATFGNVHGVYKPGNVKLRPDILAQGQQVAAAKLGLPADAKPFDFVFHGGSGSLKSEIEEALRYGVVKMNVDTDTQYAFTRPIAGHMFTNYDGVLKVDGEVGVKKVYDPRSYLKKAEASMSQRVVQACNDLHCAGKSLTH
Mtb FBA confirm: M. tuberculosis aldolase blockers, biochemical, fluorescence, strain H37Rv, confirmation; shares compounds with Mtb FBA inh; purified M. tuberculosis FBA, fluorescence read-out; inhibition, % at 1 µM; actives 78% (n = 5,600);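 also: 0% = vehicle wells and 100% = reference inhibitor wells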
GDH-TPI counter-2: GDH-TPI coupling enzyme inhibitors, artefact control for M. tuberculosis FBA inhibitor project, biochemical, fluorescence, high throughput. shares compounds with Mtb FBA inh. actives 81% (n = 5,600). GDH-TPI coupled enzyme counterscreen. AID 652141, 2013. inhibition, % at 1 µM; in the data active = inhibition above about 10%
GDH-TPI dose: GDH-TPI coupling enzyme inhibitors, dose response, artefact control for M. tuberculosis FBA inhibitor project, biochemical, fluorescence, IC50 | GDH-TPI coupled enzyme assay, artifact counterscreen | actives 79% (n = 170) | AID 652145, 2013 | IC50, µM | shares compounds with Mtb FBA inh; call rule not given here
Active calls of the source: *; nt = not tested or not shown; + = active, no number. Rule as the data show it, unless noted: active = inhibition above about 27%; inactive = the rest.

SMILES | GDH-TPI counter-1 | 3CLpro inhibitor | Mtb BioA inh | FadD28 binding | Mtb FBA inh | Mtb FBA confirm | GDH-TPI counter-2 | others
COc1ccc2c(c1)c1ncn(Cc3ccc(F)cc3)c(=O)c1n2C | 1 | 3 | 2 | -1 | 51* | 3 | -2
CN1CCc2c(sc3nc(SCC(=O)N4CCOCC4)nc(N)c23)C1 | -1 | -5 | nt | -1 | 54* | 9 | 5
COCCNC(=O)CCc1c(C)nc2c(c(C)nn2-c2ccc(C)c(C)c2)c1C | -1 | 3 | 0 | -1 | 43* | 74* | 56*
Cc1ccc(/C=C2\SC(N3CCCC3)=NC2=O)cc1 | nt | -6 | nt | nt | nt | nt | nt
c1ccc(-c2cc3ccccc3[nH]2)cc1 | 5 | 4 | -3 | 0 | 60* | 114* | 93*
COc1ccc2oc(C(=O)OCC(=O)NCCc3ccccc3)c(C)c2c1 | 8 | nt | -2 | 0 | 32* | 58* | 43*
COc1cc(C)cc2oc(=O)c(CC(=O)N3C[C@H]4C[C@@H](C3)c3cccc(=O)n3C4)c(C)c12 | 4 | 2 | 0 | -3 | 81* | 139* | 124*
C[C@@H]1CN([C@H](C)CO)S(=O)(=O)c2ccc(C#CC(C)(C)O)cc2O[C@H]1CN(C)CC1CC1 | nt | nt | 1 | nt | nt | nt | nt
C[C@H]1CN([C@@H](C)CO)C(=O)c2cc(NC(=O)CCC(F)(F)F)ccc2O[C@@H]1CN(C)C(=O)Nc1ccc(F)cc1 | nt | nt | -3 | nt | nt | nt | nt
CO[C@@H]1CN(C)C(=O)c2ccc(NC(C)=O)cc2OC[C@H](C)N(C(=O)c2ccc(F)cc2)C[C@@H]1C | nt | nt | 0 | nt | nt | nt | nt
COc1ccc(S(=O)(=O)N(C)C[C@@H]2Oc3c(NC(=O)C4CCOCC4)cccc3C(=O)N([C@H](C)CO)C[C@H]2C)cc1 | nt | nt | -1 | nt | nt | nt | nt
CCc1cc(=O)oc2cc(C)cc(OCC(=O)NCCN3CCOCC3)c12 | 10 | 1 | 0 | -1 | 61* | 52* | 66*
CCOC(=O)/C(=C/c1ccc(OC(=O)c2ccncc2)cc1)C(C)=O | 7 | -1 | nt | -3 | -2 | nt | nt
Cc1ccccc1-c1nnc(-c2cccs2)o1 | -4 | 2 | 1 | 0 | 29* | 165* | 128*
C[C@@H]1CN([C@@H](C)CO)C(=O)c2ccccc2-c2ccccc2CO[C@@H]1CN(C)Cc1ccc2c(c1)OCO2 | nt | nt | 2 | nt | nt | nt | nt
COc1cc2sc(-c3ccc(S(C)(=O)=O)cc3)c(C(=O)NCCCCO)c2cc1OC | 31* | nt | -1 | 0 | 46* | 46* | 30*
O=C(C[C@H]1CC[C@@H]2[C@H](COC[C@@H](O)CN2S(=O)(=O)c2cccc(Cl)c2)O1)NC1CCC1 | nt | nt | 0 | nt | nt | nt | nt
Cc1cc(=O)oc2cc(OCC(=O)Nc3ccc(S(=O)(=O)N(C)C)cc3)ccc12 | 5 | -1 | -1 | 2 | 29* | 101* | 64*
C[C@H]1CN([C@@H](C)CO)S(=O)(=O)c2ccc(C#CCN(C)C)cc2O[C@@H]1CN(C)C(=O)Nc1ccccc1F | nt | nt | -3 | nt | nt | nt | nt
N#CCc1ccc(Oc2ncc(C(F)(F)F)cc2Cl)cc1 | 0 | 1 | 10 | 0 | 44* | 123* | 102*
COc1ccc2[nH]c(C(=O)NCCc3ccccc3)cc2c1 | -3 | 1 | 1 | 0 | 48* | 5 | -4
CO[C@@H]1CN(C)C(=O)c2cc(NS(=O)(=O)CC(F)(F)F)ccc2OC[C@@H](C)N(Cc2nccs2)C[C@@H]1C | nt | nt | -1 | nt | nt | nt | nt
CCN(C(=O)COC(=O)c1oc2ccc(OC)cc2c1C)C1CCS(=O)(=O)C1 (configuration not stated) | 4 | nt | -2 | -3 | 60* | 112* | 121*
O=C(CN(c1ccccn1)S(=O)(=O)c1ccc(F)cc1)Nc1ccc(F)cc1F | 6 | -2 | nt | -3 | 35* | 117* | 90*
Cc1ccc(CNC(=O)C2C3C=CC4(CN(Cc5cccnc5)C(=O)C24)O3)cc1 (configuration not stated) | 2 | 1 | -1 | -1 | 68* | 9 | -2
SMILES | GDH-TPI counter-1 | 3CLpro inhibitor | Mtb BioA inh | FadD28 binding | Mtb FBA inh | Mtb FBA confirm | GDH-TPI counter-2 | others
COc1ccc2nc(Nc3nc4cc5c(cc4s3)OCO5)sc2c1 | 14 | -3 | nt | 1 | 57* | + | +
C[C@@H]1CN([C@H](C)CO)C(=O)c2cc(NC(=O)Nc3ccc4c(c3)OCO4)ccc2O[C@H]1CN(C)C(=O)Nc1ccc(F)cc1 | nt | nt | -3 | nt | nt | nt | nt
C[C@H]1CN([C@@H](C)CO)C(=O)c2cc(NC(=O)Nc3ccc(F)cc3)ccc2O[C@@H]1CN(C)S(=O)(=O)c1ccccc1 | nt | nt | 2 | nt | nt | nt | nt
C[C@@H]1CN([C@H](C)CO)C(=O)c2cc(-c3ccc(F)cc3)cnc2O[C@@H]1CN(C)C(=O)c1ccc(F)cc1 | nt | nt | 0 | nt | nt | nt | nt
CCc1cc(=O)oc2cc(C)cc(OCC(=O)NC3CC3)c12 | 9 | -5 | -2 | -3 | 65* | 21 | 22*
CCNC(=O)C[C@H]1CC[C@H](NC(=O)C2CCC2)[C@H](CO)O1 | nt | nt | 4 | nt | nt | nt | nt
C[C@H]1CN([C@@H](C)CO)C(=O)c2cc(NC(=O)Cc3cn(C)c4ccccc34)ccc2O[C@H]1CN(C)S(=O)(=O)c1ccc(F)cc1 | nt | nt | -3 | nt | nt | nt | nt
O=C(O)C1CCN(S(=O)(=O)c2cccs2)CC1 | -2 | -2 | -2 | -1 | 32* | 57* | 36*
CCCCn1c(N)c(N(CC(C)C)C(=O)CSc2n[nH]c(-c3ccc(C)cc3)n2)c(=O)[nH]c1=O | 14 | nt | nt | -3 | 67* | 70* | 44*
O=C(C[C@@H]1CC[C@@H](NC(=O)c2ccccc2)[C@H](CO)O1)NCc1ccc(Oc2ccccc2)cc1 | nt | nt | -2 | nt | nt | nt | nt
CC(C)c1ccc(OCCCCN2CCCCC2)cc1 | -1 | -3 | 0 | -2 | 98* | 130* | 106*
N=c1c(C(=O)NCc2ccco2)cc2c(=O)n3ccccc3nc2n1Cc1ccc(Cl)cc1 | 13 | -5 | 0 | -4 | 44* | 113* | 87*
CCC(=O)Nc1cccc(-c2nc3ccc(C)cc3o2)c1 | 4 | -2 | -1 | 0 | 32* | 115* | 99*
CO[C@H]1CN(C)C(=O)c2ccc(NC(=O)C3CC3)cc2OC[C@@H](C)N(CC2CCCC2)C[C@@H]1C | nt | nt | 0 | nt | nt | nt | nt

High-throughput results from PubChem BioAssay.
